PubChem BioAssay AID493030 (The Scripps Research Institute Molecular Screening Center, 2011)
The campaign covered roughly 2,300 compounds. About 1,500 (65%) were called active.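 The calls were made as follows: active = mean inhibition over three repeats above a set limit taken from the earlier primary screen (cut at about 30% in these data); inactive = the rest.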 So high a share suggests a set chosen from earlier hits. These entries were drawn from the full list.

Target: Platelet-activating factor acetylhydrolase 2, cytoplasmic (Homo sapiens) (UniProt Q99487)
Assay: PAFAH2 enzyme inhibitors, confirmation, biochemical, fluorescence polarization, human (AID 493030);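 also: inhibitor blocks binding of rhodamine activity probe so polarization falls; 0% = enzyme with DMSO and 100% = wells lacking PAFAH2 protein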
Conditions: recombinant PAFAH2, FP-rhodamine activity probe, at 3.39 µM, hits give high values

inhibition, active:
COCC1CCN(C(=O)c2ccc3oc(Cc4ccccc4)nc3c2)C1 (configuration not stated) 40.8%, Cc1ccc(NC(=O)COC(=O)C2C3CC4OC(=O)C2C4C3)cc1Cl (configuration not stated) 76%, COc1ccc(C(=O)OCC(=O)NCC2CCCCC2)cc1S(=O)(=O)N1CCCc2ccccc21 60.8%, COc1cccc(NC(=O)COC(=O)/C=C/c2ccco2)c1 77.9%, O=C(COC(=O)/C=C/c1cccs1)NC1CCCCC1 87.9%, O=C(COC(=O)c1ccc2c(c1)OCCO2)NCc1ccccc1Cl 78.9%, O=C(COC(=O)C1CC2C=CC1C2)Nc1ccccc1 (configuration not stated) 69.6%, Cc1cc(C(=O)COC(=O)C2CC2)c(C)n1-c1ccc(F)cc1 36.1%, COc1ccc(OC)c(/C=C/C(=O)OCC(=O)Nc2ccc3c(c2)OCCO3)c1 48.2%, COc1ccc(C(=O)ON=C2c3ccccc3-c3ccccc32)cc1OC 68.7%, COc1cc(C(=O)OCC(=O)NC23CC4CC(CC(C4)C2)C3)cc(OC)c1OC 67.7%, O=C(COC(=O)c1ccc2ncsc2c1)Nc1ccc(Cl)cc1 76.2%, O=C(COC(=O)c1n[nH]c2ccccc12)Nc1ccccc1Br 38.6%, CCc1ccc(C(=O)OCC(=O)Nc2cccc(S(=O)(=O)NC3=NCCCCC3)c2)cc1 51.8%, CC(C)(C)c1ccc(/C=C2\Oc3c(ccc(O)c3CN3CCN(CCO)CC3)C2=O)cc1 66.7%, CC1CC1C(=O)OCC(=O)Nc1cccc(F)c1 (configuration not stated) 83.6%, O=C(OCc1nc2ccccc2[nH]1)C1CCCCC1 51.7%

inhibition, inactive:
CCC(C)c1ccc(NC(=O)COC(=O)C2CCCC2)cc1 (configuration not stated) 21.6%, CCCCN1Cc2c(nc3cc(-c4ccccc4)[nH]n3c2=O)C1=O 5.46%, CC(=O)Oc1ccc(-c2nc3c(C)cccc3c(=O)o2)cc1 23.6%, Cc1cc(NC(=O)COC(=O)/C=C/c2ccc(C)o2)no1 14.1%, CC1=NN(c2ccc(Cl)c(C(=O)O)c2)C(=O)/C1=C/c1ccc(-c2ccccc2[N+](=O)[O-])o1 27.5%, Clc1ccccc1CSc1nnc(-c2ccco2)c(-c2ccco2)n1 16.4%, Cc1cnc(NC(=O)CSc2c(Cl)cccc2Cl)s1 21.7%, O=[N+]([O-])c1ccc(C=Nc2ccc(Cl)cc2Cl)s1 7.11%, O=C(NNC(=O)c1ccccc1O)c1ccccc1O 20.3%, COc1cccc(C(=O)n2ccc(-c3cccs3)n2)c1 11.4%
